# Assay outcomes (PubChem BioAssay)
# This excerpt belongs to a sample that is enriched for hits.
# RmlCD inh mix = mixture blocks RmlC and RmlD coupled enzyme activity | RmlC/RmlD coupled enzyme inhibition, 384-well mixture HTS | inhibition, % at 5.5 µM | actives 0.39% (n = 110,000) | AID 1532; in the data active = inhibition above about 30%, passing the limit was not always enough; inconclusive = no clear call, values can overlap the other calls
# RT RNaseH block = blocks HIV-1 RNase H cleavage of RNA/DNA duplex; P04585; RT-RNase H RNA/DNA duplex cleavage, fluorescence; inhibition, % at 10 µM; actives 1.9% (n = 65,000); AID 565; in the data active = inhibition above about 50%
# The depositor's hits bear a star; ? = inconclusive; nt = no result shown.
SMILES,RmlCD inh mix,RT RNaseH block
CCn1c(SCC(=O)Nc2ccc(NC(=O)c3ccco3)c(OC)c2)nc2ccccc2c1=O,95*,21
COc1ccc(-n2nnnc2Sc2ccc(S(=O)(=O)N3CCOCC3)cn2)cc1,2,86*
CCCCCC1CC(CC#CCN2CCOCC2)C(=O)O1 (stereo unspecified),4,2
CC(=O)N=c1c(C#N)cc2c(=O)n3cccc(C)c3nc2n1CC(C)C,nt,3
Cc1cc(NCCN2CCCCC2)n2c(nc3ccccc32)c1C#N,nt,-1
COc1cc(N/C=C(\C(C)=O)c2ccccc2)cc(OC)c1,8,nt
CCOC(=O)c1c(N)sc2c1CCSC2,-19,nt
CC(=O)c1cc(-c2ccccc2)n(CC(=O)N2CCC(N3CCCCC3)CC2)c1C,-86,-10
CCOC(=O)c1sc(NC(=O)CSc2nc3c(cc2C#N)CCCCC3)c(C#N)c1C,-1,nt
COc1ccc(-c2cc3nc4n(c(=O)c3s2)CCC4)cc1,50*,-44
O=C(Cn1c(=O)oc2ccccc21)Nc1nc(-c2ccccc2)cs1,-15,nt
COC(=O)CSc1ncnc2c1sc1nc(N3CCOCC3)c3c(c12)CCCC3,-18,nt
N#CC1=C2SCN(Cc3ccco3)CN2C(=O)CC1c1ccc(Cl)cc1 (stereo unspecified),5,54*
CCN1CCN(C(=S)c2ccc(Br)cc2)CC1,3,nt
C=CCn1c(=O)/c(=C\c2ccsc2)s/c1=C(/C#N)C(=O)NCCN1CCOCC1,7,-9
Cc1cccn2c(=O)c(C=Nc3ccccc3)c(NCCO)nc12,37*,-29
Cc1cc(=O)n2c(ccc3ccccc32)c1C#N,8,-19
CC1(C)Cc2c(C#N)c(N)sc(=S)c2CS1,?,62*
CCOC(=O)C1=C(C)N=c2s/c(=C\c3ccncc3)c(=O)n2C1c1ccc2c(c1)OCO2 (stereo unspecified),2,20
Cc1ccc2nc(SCC(=O)NCC3CCCO3)c(C#N)cc2c1 (stereo unspecified),-18,59*
CCN(c1cccc(C)c1)c1nc2ccsc2c(=O)s1,7,nt
C=CCn1c(SCC(=O)Nc2nccs2)nnc1-c1cc2cccc(OC)c2o1,12,53*
C[C@@]12CCC=C[C@H]1[C@H](c1ccc(F)c(/C=C/c3ccccc3)c1)N(Cc1ccccc1)C2=O,0,nt
Cc1nc2ccc(C(=O)O)cc2c2c1CC(C)S2 (stereo unspecified),-1,63*
COC(=O)c1ccc(CSc2ncnc3c2sc2nc(N4CCOCC4)c4c(c23)CCCC4)o1,-43,83*
SMILES,RmlCD inh mix,RT RNaseH block
C/C(=N\O)C(=O)C(CN1CCCCC1)CN1CCCCC1,-4,51*
Cc1nnc2sc(-c3ccc(NC(=O)c4ccc(-c5ccc(Cl)cc5Cl)o4)cc3)nn12,20,50*
COc1ccc(-n2nnnc2-c2cnc3cc4c(cc3c2C)OCO4)cc1,-9,nt
CCN(C)c1ccc(/C=N\n2nnnc2N)cc1,71*,-15
COc1ccc(C2C(C(C)=O)=C(C)N=c3s/c(=C\c4ccc5c(c4)OCO5)c(=O)n32)c(OC)c1 (stereo unspecified),12,58*
O=C(CSc1c2c(nc3cc(Cl)ccc13)CCCC2)NCc1ccco1,1,nt
O=C1c2ccccc2C(=O)N1CCc1nc2ccccc2c(=O)n1CCCn1ccnc1,-12,-18
Cc1nc2c(cnn2-c2ccc(Cl)cc2)c(=O)n1-c1ccc2c(c1)OCCO2,nt,-27
CCC1(C)Cc2c(C#N)c(N)sc(=S)c2CO1 (stereo unspecified),-10,26
CCOC(=O)c1nn(-c2ccc(OC)cc2)c(=O)c2c(N)scc12,10,75*
COc1cccc(N2[C@@H](CC(=O)O)c3cc(C(F)(F)F)ccc3S2(=O)=O)c1,-10,nt
CC(C)(C)C(=O)N=C1SC2CS(=O)(=O)CC2N1c1ccc2c(c1)OCO2 (stereo unspecified),-13,-4
CCn1c(SCCC(=O)Nc2ccccc2)nnc1-c1ccc(OC)cc1,-20,-3
CN1C(=O)c2c(sc3c2CCCC3)NC1c1ccccc1O (stereo unspecified),-5,52*
CCCCc1c(C)c(C#N)c2[nH]c3ccccc3n2c1=O,11,nt
C=CCCCCCCCCC(=O)NN,12,nt
CCOC(=O)N1CCC(NC(=O)c2ccc3c(c2)N(C)CCS3)CC1,61*,0
COc1ccc(-c2nc(C#N)c(NCC3CCCO3)o2)cc1OC (stereo unspecified),42*,-4
COC(=O)c1ccsc1NC(=O)CN1C(=O)CCC1=O,13,-3
Clc1ccc(CCNc2nc3ccccc3s2)cc1,9,nt
Cc1cc(C(=O)O)c2ccccc2n1,-9,nt
O=C1CCCc2nc(N3CCc4ccccc43)ncc21,-10,3
NC(=O)c1nn(-c2ccccc2)nc1NC(=O)CN1CCCCC1,6,-6
CCCCCCn1c(=O)c(C(=O)Nc2ccncc2)c(O)c2ccccc21,nt,69*
Cc1ccc(CCNC(=O)C2CCC(=O)N2C2CCCC2)cc1 (stereo unspecified),6,-1
SMILES,RmlCD inh mix,RT RNaseH block
CCc1nnc(NC(=O)CSc2nc3c(cc2C#N)CCCC3)s1,37*,3
Cc1sc(-c2ccncc2)nc1OC(=O)c1ccccc1,-18,nt
COc1ccc(NC(=O)c2ccc(C(=O)c3cc(OC)ccc3OC)cc2)cc1,6,nt
CCOCCCn1c(=N)c(C(N)=S)cc2c(=O)n3cccc(C)c3nc21,0,10
CN1CCN(C(=O)C2=C[C@@H](C3CC3)C[C@@H](OCc3ccc(CO)cc3)O2)CC1,-12,nt
COc1ccc2cc(CN(Cc3cccs3)Cc3nnnn3Cc3ccccc3)c(=O)[nH]c2c1,0,nt
CC(C)[C@@]1(NC(=O)[C@@H]2C=C3c4cccc5[nH]cc(c45)C[C@H]3N(C)C2)O[C@@]2(O)[C@@H]3CCCN3C(=O)[C@H](Cc3ccccc3)N2C1=O,nt,55*
Cc1ccc(S(=O)(=O)Nc2ccc3oc(=O)sc3c2)c(C)c1,3,60*
CCN(CC)C(=O)c1sc2nc(-c3cccs3)cc(-c3ccc(Cl)cc3)c2c1N,13,nt
Cc1cc(NC(=O)C2C3C(=O)N(Cc4ccc(Cl)cc4)C(C(=O)NCc4ccccc4)C34C=CC2(C)O4)no1 (stereo unspecified),-12,nt
CCCc1nnc(NC(=O)c2c(O)c3cccc4c3n(c2=O)CCC4)s1,10,72*
O=C(Nc1ccc(/C=C/c2nc3ccccc3o2)cc1)c1ccc(F)cc1,-31,nt
NCCCC[C@H](NC(=O)C1CCNCC1)c1nnc(CN)o1,-7,nt
Oc1ccc(C(c2nnnn2C2CCCC2)N2CCc3ccccc3C2)cc1 (stereo unspecified),-5,11
CCC(=O)N1CCCc2cc(S(=O)(=O)N3CCN(c4ccccn4)CC3)ccc21,10,-18
CC(C)Sc1nc2c(c(=O)[nH]c(=O)n2C)n1Cc1ccc(Cl)cc1,4,27
O=C(Cn1c(=O)sc2ccccc21)Nc1ccccc1C(=O)O,nt,8
Cc1oc(-c2ccc(F)cc2)cc1-c1nn2c(-c3ccoc3C)nnc2s1,6,63*
C[C@@H]1CC[C@@]2(O[C@@H](CCO)C[C@@H](O)[C@@H]2O)O1,-23,nt
Cc1cc(NC(=O)CSc2nc(C3CCCCC3)nc3ccccc23)no1,-8,9
CCOC(=O)c1cccc(NC(=O)c2c(N)n(C)c(=O)[nH]c2=O)c1,22,nt
COc1cccc(NC(=O)CSc2nc3c(c(-c4ccco4)c2C#N)CCCC3)c1,13,58*
